# From PubChem BioAssay (NCATS)
# Values without a mark were called inactive. Inconclusive results are not listed. A call without a number means that no potency is given here. Activity calls are given as the source filed them. The call rests on the fitted dose curve; in most records, active means well fitted curve in the direction sought with a large enough effect; inconclusive means small, poorly fitted or top-dose-only effect, or another doubt; inactive means no such curve, though single readings can be large; an effect the other way counts as inactive or inconclusive.
# Assays:
# [1] = biological target: Calcium and integrin-binding protein 1 (Homo sapiens) (UniProt Q99828); experiment: Primary qHTS for Identification of Calcium Integrin Binding Protein 1 (CIB1) Competitor (AID 1508620);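 further: GST tagged CIB1 binding a fluorescein labelled alphaIIb integrin peptide tracer; top concentration of the series differs between compounds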
# How it was run: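 CIB1-GST (1 uM final) and compound incubated 15 min at room temperature before adding FITC-alphaIIb peptide tracer (100 nM final). Competition for binding read by fluorescence polarization (ex 480, em 540) after another 15 min at room temperature.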
# [2] = Primary qHTS for inhibitors of nuclear receptor binding SET domain protein 2 (NSD2) in an isogenic RCH-ACV NSD2 p.E1099K mutant (9B) (AID 1645876); further: nearly all actives have a fitted effect of over 70% in size
# [3] = biological target: Phospholipid hydroperoxide glutathione peroxidase GPX4 (Homo sapiens) (UniProt P36969); experiment: Primary qHTS Assay for Inhibitors of Recombinant Selenoprotein Glutathione Peroxidase 4 (GPX4) (AID 1845192); further: nearly all actives have a fitted effect of over 65% in size
# How it was run: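 NADPH consumption followed by fluorescence at 340/450 nm, t=0 and after 15 min at room temperature. Reaction started with cumene hydroperoxide (0.5 mM final) after 30 min compound–GPX4 preincubation; final 200 nM GPX4, 100 nM GR, 1 mM GSH, 0.5 mM NADPH.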
# [4] = biological target: Luciferin 4-monooxygenase (Photinus pyralis) (UniProt P08659); experiment: Primary firefly luciferase (FLuc) qHTS assay for identification of artifact compounds. (AID 1845220); conditions: outcome: dose series up to 54.1 µM unless noted; further: nearly all actives have a fitted effect of over 60% in size
# How it was run: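 Compounds sat 15 min at room temperature with 10 uM luciferin and 10 uM ATP (pH 7.6 Tris acetate). Firefly luciferase (10 nM final) was then added, and luminescence was read 5 min later. Data normalized to no-enzyme and DMSO controls were Hill-fitted.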
# [5] = Primary fluorescence-based thiol-reactive (MSTI) qHTS assay for identification of artifact compounds. (AID 1845221); further: nearly all actives have a fitted effect of over 65% in size; further: potency means the concentration at half of the fitted maximal effect
# How it was run: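 qHTS titration of compound; 4 uM MSTI, PBS pH 7.4, 2% DMSO; 1 h RT, dark; fluorescence 525/598 nm; normalized to Acetyl-MSTI and MSTI; 4-parameter Hill fit.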
# [6] = test system: Nanoluciferase (engineered Oplophorus gracilirostris luciferase); experiment: Primary Nanoluciferase (NLuc) qHTS assay for identification of artifact compounds. (AID 1845222); further: potency means the concentration at half of the fitted maximal effect
# How it was run: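 Luminescence from secreted NLuc (filtered, 1:55-diluted S16 cell medium) read 5 min after Nano-Glo substrate; compounds preincubated 15 min, RT. Hill fits of inhibition normalized to DMSO and no-enzyme.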
# [7] = Primary redox qHTS assay for identification of artifact compounds. (AID 1845223)
# How it was run: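 Redox-cycling detection via DTT (250 uM final) oxidation coupled to Amplex Red (25 uM)/HRP (250 mU/mL) in HBSS. 15 min preincubation plus 30 min after DTT, room temperature. Ex/Em 525/598 nm; 4-parameter Hill fit against DMSO and 10 uM DA3003.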
# CRL-7250 = normal cell line; experiment: Cytotoxic Profiling of Annotated Libraries Using Quantitative High-Throughput Screening (AID 1296008); conditions: Five cell lines viability, CellTiter-Glo ATP luminescence, 48-72 h; max response: hits give low values; further: nearly all actives have a fitted effect of over 60% in size
# How it was run: (§1)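 Cytotoxicity was measured as CellTiter-Glo ATP luminescence, read after 10 min at room temperature. Compound treatment of the cells lasted 48 or 72 hr at 37 degrees Celsius in a qHTS format.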
# HEK293 = experiment: as above; conditions: Five cell lines viability, CellTiter-Glo ATP luminescence, 48-72 h; max response: hits give low values
# How it was run: as §1
# NIH3T3 = experiment: as above; conditions: Five cell lines viability, CellTiter-Glo ATP luminescence, 48-72 h; max response: hits give low values
# How it was run: as §1
# C33A = experiment: Primary qHTS to identify gynecologic anti-cancer compounds using libraries of approved drugs and bioactive compounds (AID 1345084); conditions: Gynecologic cancer cell panel viability, ATPlite luminescence, 48 h; series mostly up to 57.5 µM; further: nearly all actives have a fitted effect of over 55% in size
# How it was run: (§2)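 Cells, 1,000 per well, were allowed to settle for 16 h at 37 C before compound addition. Five concentrations were tested for 48 h, and viability was read by ATPlite luminescence after 15 min at room temperature.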
# CAOV3 = experiment: as above; conditions: Gynecologic cancer cell panel viability, ATPlite luminescence, 48 h; series mostly up to 57.5 µM
# How it was run: as §2
# CASKI = experiment: as above; conditions: Gynecologic cancer cell panel viability, ATPlite luminescence, 48 h; series mostly up to 57.5 µM
# How it was run: as §2
# Es-2 = experiment: as above; conditions: Gynecologic cancer cell panel viability, ATPlite luminescence, 48 h; series mostly up to 57.5 µM
# How it was run: as §2
# Hek293T = experiment: as above; conditions: Gynecologic cancer cell panel viability, ATPlite luminescence, 48 h, control line for the selectivity index; series mostly up to 57.5 µM
# How it was run: as §2
# JEG-3 = experiment: as above; conditions: Gynecologic cancer cell panel viability, ATPlite luminescence, 48 h; series mostly up to 57.5 µM
# How it was run: as §2
# OV90 = experiment: as above; conditions: Gynecologic cancer cell panel viability, ATPlite luminescence, 48 h; series mostly up to 57.5 µM
# How it was run: as §2
# PA-1 = experiment: as above; conditions: Gynecologic cancer cell panel viability, ATPlite luminescence, 48 h; series mostly up to 57.5 µM
# How it was run: as §2
# Tov-21-G = experiment: as above; conditions: Gynecologic cancer cell panel viability, ATPlite luminescence, 48 h; series mostly up to 57.5 µM
# How it was run: as §2
# Tov112D = experiment: as above; conditions: Gynecologic cancer cell panel viability, ATPlite luminescence, 48 h; series mostly up to 57.5 µM
# How it was run: as §2
# Calcium and integrin-binding protein 1 (Homo sapiens), sequence (Q99828 whole entry, looked up): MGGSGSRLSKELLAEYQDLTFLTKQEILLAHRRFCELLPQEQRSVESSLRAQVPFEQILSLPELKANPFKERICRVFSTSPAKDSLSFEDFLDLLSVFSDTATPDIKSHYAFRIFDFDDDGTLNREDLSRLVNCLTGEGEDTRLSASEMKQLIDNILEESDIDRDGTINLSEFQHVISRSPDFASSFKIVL
# Phospholipid hydroperoxide glutathione peroxidase GPX4 (Homo sapiens), sequence (P36969 whole entry, looked up): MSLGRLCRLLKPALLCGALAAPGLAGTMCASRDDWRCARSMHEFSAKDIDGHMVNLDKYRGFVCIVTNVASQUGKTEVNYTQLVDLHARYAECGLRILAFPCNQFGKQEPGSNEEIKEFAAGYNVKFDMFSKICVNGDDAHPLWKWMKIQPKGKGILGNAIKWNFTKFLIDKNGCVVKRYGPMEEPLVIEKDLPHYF
smiles,measurement,setting,value
CN1CCc2cc3c(cc2C1C1OC(=O)c2c1ccc1c2OCO1)OCO3 (stereo not drawn),Potency,[1],inactive
same,Potency,[2],inactive
same,Potency,[3],inactive
same,outcome,[4],inactive
same,Potency,[5],inactive
same,Potency,[6],inactive
same,Potency,[7],inactive
same,max response,CRL-7250,-4.88%
same,max response,HEK293,1.39%
same,max response,NIH3T3,0.735%
same,Potency,C33A,inactive
same,Potency,CAOV3,inactive
same,Potency,CASKI,inactive
same,Potency,Es-2,inactive
same,Potency,Hek293T,inactive
same,Potency,JEG-3,inactive
same,Potency,OV90,inactive
same,Potency,PA-1,inactive
same,Potency,Tov-21-G,inactive
same,Potency,Tov112D,inactive
C=CC(C)(C)c1[nH]c2c(CC=C(C)C)cc(CC=C(C)C)cc2c1C[C@@H]1NC(=O)[C@H](C)NC1=O,Potency,[1],inactive
same,Potency,[2],inactive
same,Potency,[3],inactive
same,outcome,[4],inactive
same,Potency,[5],inactive
same,Potency,[6],inactive
same,Potency,[7],inactive
same,max response,CRL-7250,3.03%
same,max response,HEK293,-8.14%
same,max response,NIH3T3,2.77%
same,Potency,C33A,inactive
same,Potency,CAOV3,inactive
same,Potency,CASKI,inactive
same,Potency,Es-2,inactive
same,Potency,Hek293T,inactive
same,Potency,JEG-3,inactive
same,Potency,OV90,inactive
same,Potency,PA-1,inactive
same,Potency,Tov-21-G,inactive
same,Potency,Tov112D,inactive
CC1=CC2/C=C(\C)CCCC(O)/C=C/C(=O)OC23C(=O)NC(CC(C)C)C3C1C (stereo not drawn),Potency,[1],inactive
same,Potency,[2],inactive
same,Potency,[3],inactive
same,outcome,[4],inactive
same,Potency,[5],inactive
same,Potency,[6],inactive
same,Potency,[7],inactive
same,outcome,CRL-7250,inactive
same,max response,HEK293,-0.114%
same,max response,NIH3T3,1.49%
same,Potency,C33A,inactive
same,Potency,CAOV3,inactive
same,Potency,Es-2,inactive
same,Potency,Hek293T,inactive
same,Potency,JEG-3,inactive
same,Potency,OV90,inactive
same,Potency,PA-1,inactive
same,Potency,Tov-21-G,inactive
same,Potency,Tov112D,inactive
CC[C@H]1C2CC3[C@@H]4N(C)c5ccccc5[C@]45C[C@@H]([C@H]2[C@H]5O)N3[C@H]1O,Potency,[2],inactive
same,Potency,[3],inactive
same,outcome,[4],inactive
same,Potency,[6],inactive
same,max response,CRL-7250,3.45%
same,max response,HEK293,3.06%
same,max response,NIH3T3,4.15%
same,Potency,C33A,inactive
same,Potency,CAOV3,inactive
same,Potency,CASKI,inactive
same,Potency,Es-2,inactive
same,Potency,Hek293T,inactive
same,Potency,JEG-3,inactive
same,Potency,OV90,inactive
same,Potency,PA-1,inactive
same,Potency,Tov-21-G,inactive
same,Potency,Tov112D,inactive
COc1ccc2c3c4n(c2c1)[C@@H](C=C(C)C)OOC(C)(C)C[C@@H]4N1C(=O)[C@@H]2CCCN2C(=O)[C@]1(O)[C@H]3OCC=C(C)C,Potency,[1],inactive
same,Potency,[2],inactive
same,outcome,[4],inactive
same,Potency,[5],inactive
same,Potency,[6],inactive
same,Potency,[7],inactive
same,outcome,CRL-7250,inactive
same,max response,HEK293,-3.84%
same,max response,NIH3T3,0.42%
same,Potency,C33A,inactive
same,Potency,CAOV3,inactive
same,Potency,CASKI,inactive
same,Potency,Es-2,inactive
same,Potency,Hek293T,inactive
same,Potency,JEG-3,inactive
same,Potency,OV90,inactive
same,Potency,PA-1,inactive
same,Potency,Tov-21-G,inactive
same,Potency,Tov112D,inactive
COC(=O)[C@]12CCCC(C)(C)C1CCc1cc(C(C)C)c(O)c(O)c12 (stereo partly drawn),Potency,[1],inactive
same,Potency,[2],inactive
same,Potency,[3],inactive
same,outcome,[4],inactive
same,Potency,[6],18.6 µM (active)
same,max response,CRL-7250,-0.302%
same,max response,HEK293,3.53%
same,max response,NIH3T3,2.35%
same,Potency,C33A,inactive
same,Potency,CAOV3,inactive
same,Potency,CASKI,inactive
same,Potency,Es-2,inactive
same,Potency,Hek293T,inactive
same,Potency,JEG-3,inactive
same,Potency,OV90,inactive
same,Potency,PA-1,inactive
same,Potency,Tov-21-G,inactive
same,Potency,Tov112D,inactive
C=CC/C=C\C/C=C\CCCCCCCc1cc(O)cc(O)c1,Potency,[1],inactive
same,Potency,[3],inactive
same,outcome,[4],inactive
same,Potency,[5],inactive
same,Potency,[6],inactive
same,Potency,[7],inactive
same,max response,CRL-7250,-22.2%
same,max response,HEK293,-20.2%
same,max response,NIH3T3,-20.8%
same,Potency,C33A,inactive
same,Potency,CAOV3,inactive
same,Potency,CASKI,inactive
same,Potency,Es-2,inactive
same,Potency,Hek293T,inactive
same,Potency,JEG-3,inactive
same,Potency,OV90,inactive
same,Potency,PA-1,inactive
same,Potency,Tov-21-G,inactive
same,Potency,Tov112D,inactive
C/C=C1/CN2CC[C@]34C(=Nc5ccc(OC)cc53)C2C[C@@H]1C4(CO)C(=O)OC (stereo partly drawn),Potency,[1],inactive
same,Potency,[2],inactive
same,Potency,[3],inactive
same,outcome,[4],inactive
same,Potency,[5],inactive
same,Potency,[6],inactive
same,Potency,[7],inactive
same,max response,CRL-7250,0.729%
same,max response,HEK293,4.62%
same,max response,NIH3T3,4.25%
same,Potency,C33A,inactive
same,Potency,CAOV3,inactive
same,Potency,CASKI,inactive
same,Potency,Es-2,inactive
same,Potency,Hek293T,inactive
same,Potency,JEG-3,inactive
same,Potency,OV90,inactive
same,Potency,PA-1,inactive
same,Potency,Tov-21-G,inactive
same,Potency,Tov112D,inactive
C1=C(c2cnc[nH]2)c2ccsc2CC1,Potency,[2],inactive
same,Potency,[3],inactive
same,outcome,[4],inactive
same,Potency,[5],10.6 µM (active)
same,Potency,[6],inactive
same,Potency,[7],inactive
same,max response,CRL-7250,4.29%
same,max response,HEK293,-1.06%
same,max response,NIH3T3,-2.31%
same,Potency,C33A,inactive
same,Potency,CAOV3,inactive
same,Potency,CASKI,inactive
same,Potency,Es-2,inactive
same,Potency,Hek293T,inactive
same,Potency,JEG-3,inactive
same,Potency,OV90,inactive
same,Potency,PA-1,inactive
same,Potency,Tov-21-G,inactive
same,Potency,Tov112D,inactive
C/C=C(/C)C1C=CC2CC(C)CC(C)C2C1/C(O)=C1\C(=O)NC(CC(C)(O)C(=O)O)C1=O (stereo not drawn),Potency,[1],inactive
same,Potency,[2],inactive
same,Potency,[3],inactive
same,outcome,[4],inactive [at 25.7 µM]
same,Potency,[6],inactive
same,outcome,CRL-7250,inactive
same,max response,HEK293,-1.39%
same,max response,NIH3T3,1.49%
same,Potency,C33A,inactive
same,Potency,CASKI,inactive
same,Potency,Es-2,inactive
same,Potency,Hek293T,inactive
same,Potency,JEG-3,inactive
same,Potency,OV90,inactive
same,Potency,PA-1,inactive
same,Potency,Tov-21-G,inactive
same,Potency,Tov112D,inactive
